Reference: PubChem BioAssay (NCATS)
Results filed as inconclusive are left out. The source made the active and inactive calls. Calls come from the whole dose curve; as a rule, active = well fitted curve in the direction sought with a large enough effect; inconclusive = small, poorly fitted or top-dose-only effect, or another doubt; inactive = no such curve, though single readings can be large; an effect the other way counts as inactive or inconclusive.

Legend:
[1] = tested on: Zika virus NS2B-NS3 protease (linked construct); assay: Primary screen NINDS Rhodamine qHTS for Zika virus inhibitors (AID 1347160); note: nearly all actives have a fitted effect of over 55% in size; note: potency is the fitted concentration of half-maximal effect
Method in brief: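 Each compound, titrated, sat 15 min with 25 nM linked protease before 1.5 microM Rhodamine110 substrate went in. Fluorescence gain over the next 15 min, in pH 8.0 Tris with Tween 20, gave Hill-fitted curves.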

[2] = OV-KATE Cancer Cell Toxicity qHTS against the NCATS CANVASS Library (AID 1347345); note: potency is the fitted concentration of half-maximal effect
Method in brief: (§1)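 Following a 4 h pre-incubation of 1000 seeded cells, compounds were pinned in an 11-pnt dilution series and left for 72 h; viability then came from CellTiter-Glo.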

[3] = HPAF-II Cancer Cell Toxicity qHTS against the NCATS CANVASS Library (AID 1347346); note: nearly all actives have a fitted effect of over 55% in size; note: potency is the fitted concentration of half-maximal effect
Method in brief: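 First, HPAF-II cells are plated (1000 cells/well) and held 4 h at 37 degrees C. Next, compounds are pin-transferred as an 11-point series. After 72 h, CellTiter-Glo is added and luminescence measured.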

[4] = OV-SAHO Cancer Cell Toxicity qHTS against the NCATS CANVASS Library (AID 1347348); note: nearly all actives have a fitted effect of over 55% in size; note: potency is the fitted concentration of half-maximal effect
Method in brief: as §1

[5] = SW1088 Cancer Cell Toxicity qHTS against the NCATS CANVASS Library (AID 1347350); note: nearly all actives have a fitted effect of over 75% in size; note: potency is the fitted concentration of half-maximal effect
Method in brief: as §1

[6] = HEK293 18hr Apoptosis Induction qHTS against the NCATS CANVASS Library (AID 1347357)
Method in brief: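 HEK293 cells (500/well, DMEM + 10% FBS) treated with an 11-point series for 18 h at 37 degrees C. Caspase-3/7 activity read by Caspase-Glo luminescence after 15 min at room temperature.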

[7] = HEK293 24hr Apoptosis Induction qHTS against the NCATS CANVASS Library (AID 1347359)
Method in brief: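 HEK293 cells, 500 per well, exposed to an 11-point compound series for 24 hours at 37 degrees C. Caspase 3/7 activity read by Caspase-Glo luminescence (DEVD substrate) after 15 min at room temperature.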

[8] = KB-3-1 Cancer Cell Toxicity qHTS against the NCATS CANVASS Library (AID 1347366); note: nearly all actives have a fitted effect of over 75% in size; note: potency is the fitted concentration of half-maximal effect
Method in brief: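 KB-3-1 cells (500/well) in DMEM with 10% FBS were exposed to compounds for 72 h at 37C. Viability was read by CellTiter-Glo luminescence.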

[9] = qHTS for ATAD5 Agonist screened against the NCATS CANVASS Library (AID 1347367);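 note: luciferase reporter driven by ATAD5 which rises upon DNA damage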; note: potency is the fitted concentration of half-maximal effect
Method in brief: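 Luciferase reporter under ATAD5 control, stably integrated in HEK293T cells (2000/well). Compounds (11 points) incubated 16 h at 37C; viability read first by CellTiter-Fluor, then luminescence reporting ATAD5 activation. MMS positive control.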

[10] = MCF7 Cancer Cell Toxicity qHTS against the NCATS CANVASS Library (AID 1347369); note: potency is the fitted concentration of half-maximal effect
Method in brief: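 MCF7 cells (500/well) were exposed 72 h at 37 °C to compounds in an 11-point series. Viability was read as ATP content by CellTiterGlo luminescence.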

[11] = J3T Cancer Cell Toxicity qHTS against the NCATS CANVASS Library (AID 1347371); note: potency is the fitted concentration of half-maximal effect
Method in brief: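 Luminescence from CellTiterGlo, reporting cellular ATP, serves as the viability measure after 72 hr compound treatment of J3T canine glioma cells seeded at 500 cells/well.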

[12] = target: Nuclear receptor subfamily 1 group I member 3 (Homo sapiens) (UniProt Q14994); assay: qHTS for Constitutive Androstane Receptor (CAR) Agonist screened against the NCATS CANVASS Library (AID 1347373);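 note: every well also contained 1.5 µM PK11195 alongside the test compound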
Nuclear receptor subfamily 1 group I member 3 (Homo sapiens), sequence (Q14994 whole entry, looked up): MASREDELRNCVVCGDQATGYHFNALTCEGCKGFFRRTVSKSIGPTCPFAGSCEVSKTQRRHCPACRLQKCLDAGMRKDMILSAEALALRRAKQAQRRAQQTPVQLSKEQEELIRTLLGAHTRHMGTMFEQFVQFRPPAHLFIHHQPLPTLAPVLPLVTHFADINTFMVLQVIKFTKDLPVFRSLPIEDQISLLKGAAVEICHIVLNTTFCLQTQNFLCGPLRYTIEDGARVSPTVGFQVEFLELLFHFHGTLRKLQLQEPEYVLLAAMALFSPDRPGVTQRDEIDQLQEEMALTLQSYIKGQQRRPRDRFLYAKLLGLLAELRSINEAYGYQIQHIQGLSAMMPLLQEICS
Method in brief: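 Cells were plated and allowed to attach for 4hr, then dosed with compound in an 11-point series alongside 1.5uM PK11195. After 24hr at 37C, viability was measured fluorometrically and CAR-driven CYP2B6 reporter luminescence was recorded.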

[13] = 10-beta competent E. coli microbial cell viability qHTS against the NCATS CANVASS Library (AID 1347376); note: series mostly up to about 46 µM
Method in brief: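 Bacterial suspension diluted to 0.2 OD was dosed with compounds, 11-point series, then held overnight at 37C. BacTiter-Glo reagent was added, and after 20 min at room temperature ATP-dependent luminescence was measured.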

[14] = qHTS for Inflammasome Signaling Inhibitors: IL-1-beta AlphaLISA screen against the NCATS CANVASS Library (AID 1347379);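 note: human THP-1 cells primed with LPS then triggered with ATP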;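 for Potency: secreted IL-1B measured as AlphaLISA emission at 615 nm; potency is the fitted concentration of half-maximal effect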
Method in brief: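 Secreted IL-1B from human THP-1 cells quantified by AlphaLISA 16 hr after compound addition (final up to 57.5 uM). A 1 hr compound pretreatment preceded inflammasome activation with 250 ng/mL LPS plus 1.25 mM ATP (final).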

[15] = Inflammasome Signaling qHTS Counterscreen: IL-1-beta AlphaLISA counterscreen against the NCATS CANVASS Library (AID 1347381);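 note: cell-free check with purified IL-1β in medium and no THP-1 cells; series mostly up to about 57 µM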
Method in brief: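 Purified IL-1-beta (4 pg/well) + compound, 11-pt conc. series; acceptor beads 6 ug/mL + biotin-Ab 0.6 nM final, 1 h RT; SA-donor 24 ug/ml final, 30 min dark RT; read ex 680/em 615.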

[16] = Vero-766 cells viability qHTS against the NCATS CANVASS Library: Counterscreen for Zika virus inhibition assay (AID 1347394); note: nearly all actives have a fitted effect of over 60% in size; note: potency is the fitted concentration of half-maximal effect
Method in brief: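 Vero 766 cells (1000/well), without Zika virus, were exposed to compounds for 72 h at 37C. Viability was measured by CellTiter Glo luminescence. Media-only wells served as 100% inhibition.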

[17] = Viability qHTS for inhibitors of the SERCaMP assay screened against the NCATS CANVASS Library (AID 1347400); note: nearly all actives have a fitted effect of over 70% in size; note: potency is the fitted concentration of half-maximal effect
Method in brief: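 Seed SH-SY5Y-GLuc SERCaMP MJH297 cells at 1000 per well, incubate 4 h, add compounds across an 11-point range, incubate 48 h at 37C, then add CellTiter-Glo and read luminescence.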

[18] = Panc-1005 Cancer Cell Toxicity qHTS against the NCATS CANVASS Library (AID 1347349); note: nearly all actives have a fitted effect of over 60% in size; note: potency is the fitted concentration of half-maximal effect
Method in brief: as §1

[19] = UWB1.289 Cancer Cell Toxicity qHTS against the NCATS CANVASS Library (AID 1347347); note: nearly all actives have a fitted effect of over 60% in size; note: potency is the fitted concentration of half-maximal effect
Method in brief: as §1

[20] = COV-362 Cancer Cell Toxicity qHTS against the NCATS CANVASS Library (AID 1347352); note: potency is the fitted concentration of half-maximal effect
Method in brief: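 First, 1000 cells go into each well and rest for 4 hours. Next, an 11-point dilution range is pinned in. Plates then incubate 72 hours before CellTiter-Glo addition and luminescence reading.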

Measured: Potency

O=Cc1ccc2n1C[C@@]1(C[C@H](O)[C@H](O)CO1)OC2
active: [4] 13.3 µM
not listed: [18] | [19] | [20]
inactive: all other assays above

C/C1=C/[C@@H](C)[C@H](O)C/C=C/CC/C=C/C(=O)O[C@@H]1[C@H](C)C(=O)/C=C/CC1CC(=O)NC(=O)C1
active: [1] 44 µM | [2] 18.8 µM | [3] 13.3 µM | [4] 8.38 µM | [18] 11.9 µM | [5] 21.1 µM | [8] 13.2 µM | [11] 16.6 µM | [14] 13.7 µM | [17] 38.1 µM
inactive: [6] | [7] | [9] | [10] | [12] | [13] | [15] | [16]

C=C1C[C@@]23C=CC(=O)[C@@](C)(CCCC(C)C(=O)O)[C@@H]2C[C@@H]1CC3 (stereo partly specified)
active: [1] 44 µM
not listed: [5]
inactive: all other assays above

C=C1C(=O)O[C@H]2[C@H]1CC/C(CO)=C\CC[C@@]1(C)O[C@@H]21
inactive: [1] | [7] | [9] | [12] | [13] | [15] | [16]
active: [2] 18.8 µM | [3] 16.8 µM | [19] 7.47 µM | [4] 23.6 µM | [18] 10.6 µM | [20] 13.3 µM | [11] 18.7 µM | [14] 6.11 µM | [17] 34 µM

C=C(C)CC[C@H](Cc1c(O)cc(O)c2c1O[C@H](c1ccc(O)cc1O)CC2=O)C(=C)C
active: [1] 19.6 µM | [5] 21.1 µM | [16] 23.4 µM
not listed: [18] | [19]
inactive: all other assays above

C=C1C[C@@]23C=CC(=O)[C@@](C)(CCC(=O)Nc4c(O)ccc(C(=O)O)c4O)C2C[C@@H]1CC3O (stereo partly specified)
active: [1] 49.3 µM
not listed: [18]
inactive: all other assays above

O=C1C[C@@H](c2ccc(O)c(-c3c(O)cc(O)c4c3O[C@H](c3ccc(O)cc3)CC4=O)c2)Oc2cc(O)cc(O)c21
active: [1] 4.84 µM
not listed: [19]
inactive: all other assays above

CN1CC[C@]2(c3cccc4c3N[C@@H]3N(C)CC[C@]43[C@@]34CCN(C)[C@@H]3Nc3ccccc34)c3ccccc3N[C@H]12
inactive: [1] | [7] | [9] | [12] | [13] | [15]
active: [2] 14.9 µM | [3] 18.8 µM | [19] 18.8 µM | [4] 18.8 µM | [18] 16.8 µM | [20] 13.3 µM | [8] 16.6 µM | [10] 9.31 µM | [11] 7.43 µM | [14] 24.3 µM | [16] 26.3 µM | [17] 15.2 µM

C[C@@H](O)[C@H]1OC(=O)C=C2[C@]3(C)[C@H]4[C@H](OC(=O)[C@@]4(C)[C@@H](O)[C@H]4O[C@H]43)[C@H]3O[C@@]231
inactive: [1] | [6] | [7] | [12] | [13] | [15]
active: [2] 3.34 µM | [3] 3.35 µM | [19] 2.65 µM | [4] 1.33 µM | [18] 2.11 µM | [20] 1.88 µM | [8] 1.48 µM | [9] 0.524 µM | [11] 3.32 µM | [14] 12.2 µM | [16] 9.33 µM | [17] 7.6 µM

COc1ccc(/C=C2\COc3cc(O)ccc3C2=O)cc1
active: [1] 22 µM
not listed: [5] | [12] | [14] | [17] | [18]
inactive: all other assays above

C[C@@H]1O[C@@H](O[C@@H]2[C@@H](O)[C@H](O[C@@H]3[C@@H](O)[C@@H](O)C(O[C@H]4[C@H](OC(=O)[C@]56CCC(C)(C)C[C@H]5C5=CCC7[C@@]8(C)C[C@H](O)[C@H](O[C@@H]9C[C@H](CO)[C@@H](O)[C@H](O)[C@H]9O)[C@@](C)(CO)C8[C@H](O)C[C@@]7(C)[C@]5(C)CC6)OC[C@H](O)[C@@H]4O)O[C@H]3C)OC[C@H]2O)[C@H](O)[C@H](O)[C@H]1O (stereo partly specified)
active: [1] 24.3 µM
not listed: [19]
inactive: all other assays above
